PubChem BioAssay AID504362 (National Center for Advancing Translational Sciences (NCATS), 2011)
Records with an inconclusive call do not appear. Active and inactive are the calls of the source. Calls follow the shape of the dose curve; as a rule, active = well fitted activation curve with a large enough effect; inconclusive = small, poorly fitted or top-dose-only effect; inactive = flat fitted curve, though single readings scatter.

Experiment: qHTS Assay for Identifying a Potential Treatment of Ataxia-Telangiectasia: SAR for Probe
Conditions: F2112 A-T fibroblasts, NCS-induced pKAP1 AlphaLISA; series mostly up to 76.9 µM
Text: NIH Chemical Genomics Center [NCGC] NIH Molecular Libraries Probe Centers Network [MLPCN] MLPCN Grant: MH089030-01 Assay Submitter (PI): Wei Zheng and Yosef Shiloh Ataxia-telangiectasia (A-T) is a devastating and progressive disease for which, there is no cure. Although A-T is a multisystem disease, it is stereotyped characterized by its neurological symptoms such as truncal ataxia, due to cerebellar cortical degeneration of the Purkinje and granule cells. Other symptoms of A-T are telangiectasias (dilated blood vessels), primary immunodeficiency, marked sensitivity to ionizing radiation (IR), chromosomal instability and predisposition to cancer. The underlying genetic cause of A-T is null mutations in the ATM (A-T mutated) gene. ATM is a nuclear serine/threonine kinase that functions as a master regulator of the cellular responses to double strand breaks (DSBs) in the DNA. Upon activation by DSBs, ATM phosphorylates a plethora of downstream targets, including KAP-1 on […]. KAP-1 phosphorylation occurs shortly in response to DSBs and mediates global chromatin relaxation, which facilitates DSB repair. To screen for small molecules that will compensate for the loss of ATM in cells derived from A-T patients, we monitored KAP-1 phosphorylation as a readout for ATM-like activity using an AlphaLISA assay. This set of data is for analogs of the probe molecule in the primary screening assay.
qHTS Assay Protocol: Step,Parameter,Value,Description 1. Cell Plating, 3 ul, 500 cells/well in OPTI-MEM, 1% FBS, 1% Pen/Strep 2. Incubation, 16-24 hr, 37C, 5% CO2, 95% humidity 3. Library compounds, 23 nl, 76.7 - 0.61uM dilution series final concentration 4. Incubation, 60 min, 37C, 5% CO2, 95% humidity 5. Reagent, 1 ul, 1600 ng/ml NCS in PBS + 0.05% BSA + 0.005% Tween 20 6. Incubation, 30 min, 37C, 5% CO2, 95% humidity 7. Reagent, 1 ul, Premixed detection reagents and lysis buffer 8. Reagent, 1 ul, 0.6% Antifoam A 9. Incubation, 6 hr, 25C, 95% humidity 10. Readout, EnVision, EnVision plate reader. AlphaScreen 1536-well protocol Cells were plated using medium-binding white solid-bottom tissue culture treated Kalypsys plates. Multidrop dispense of 3 uL of F2112 (hTERT immortalized A-T patient fibroblast cells). Detection reagent and lysis buffer was 3.75nM Rab-a-pKAP1 antibody bound to 75 ng/ul AlphaScreen SA donor bead, 3.75 nM Biot-M-a-KAP1 antibody bound to AlphaLISA protein A acceptor bead, 0.5x protease inhibitor cocktail and 0.25x PerkinElmer lysis buffer. EnVision protocol for 1536-well AlphaScreen read (30ms excitation, 100ms read), about 10 min/plate.

With `COc1cc(/C=C/C(=O)n2cnc3ccccc32)cc(OC)c1OC` as the molecule, how does the Potency read?
Its Potency is 13 µM (active).

With `C=CCSc1nc2ccccc2n1C(=O)/C=C/c1ccc(F)cc1` as the molecule, how does the Potency read?
The Potency was 9.23 µM (active).

With `O=C(/C=C/c1ccccc1)n1cnc2ccccc21` as the molecule, how does the Potency read?
Its Potency is “inactive”.

Which Potency does the source give for `CN1CCN(c2nc(C3=C(c4c[nH]c5ccccc45)C(=O)NC3=O)c3ccccc3n2)CC1` here?
The Potency was “inactive”.

Which Potency does the source give for `CC1(C)C=Cc2ccc(O)c(C(=O)/C=C/c3ccccc3)c2O1` here?
The Potency was 36.8 µM (active).

Which Potency does the source give for `COc1cc(/C=C/C(=O)c2ccccc2)cc(OC)c1OC` here?
The Potency was 46.3 µM (active).

For `CC1(C)C=Cc2c(O)cc(O)c(C(=O)/C=C/c3ccccc3)c2O1`, which Potency is on record?
The Potency was 46.3 µM (active).

With `CC(C)=C/C=C/C(=O)c1ccccc1O` as the molecule, how does the Potency read?
The Potency was “inactive”.

Which Potency does the source give for `COc1c(C(=O)/C=C/c2ccccc2)ccc2c1C=CC(C)(C)O2` here?
Its Potency is 36.8 µM (active).

With `C=CCSc1nc2ccccc2n1C(=O)/C=C/c1ccc(OC)c(OC)c1` as the molecule, how does the Potency read?
Its Potency is 14.6 µM (active).
